# Experimental data reported in PubChem BioAssay (NCATS).
# Results filed as inconclusive are left out. Where a call stands in place of a potency, no number is given. Activity calls are given as the source filed them. Calls come from the whole dose curve; as a rule, active = well fitted inhibition curve with a large enough effect; inconclusive = small, poorly fitted or top-dose-only effect; inactive = flat fitted curve, though single readings scatter.
# Molecular target: Glutathione peroxidase 1 (Homo sapiens) (UniProt P07203)
# Assay: Primary qHTS Assay for Inhibitors of Recombinant Selenoprotein Glutathione Peroxidase 1 (GPX1) (AID 1845191); note: nearly all actives have a fitted effect of over 65% in size
# Details: recombinant GPX1, GR-coupled NADPH fluorescence, 15 min; series mostly up to 48.8 µM
# Method in brief: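 GPX1 10 nM, GR 100 nM, GSH 1 mM, NADPH 0.5 mM, CHP 0.5 mM (final). 30-min cpd preincubation, RT. Ex340/Em450 read t=0, t=15 min.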
# Potency is the fitted concentration of half-maximal effect.
# Sequence of Glutathione peroxidase 1 (Homo sapiens) (P07203 whole entry, looked up): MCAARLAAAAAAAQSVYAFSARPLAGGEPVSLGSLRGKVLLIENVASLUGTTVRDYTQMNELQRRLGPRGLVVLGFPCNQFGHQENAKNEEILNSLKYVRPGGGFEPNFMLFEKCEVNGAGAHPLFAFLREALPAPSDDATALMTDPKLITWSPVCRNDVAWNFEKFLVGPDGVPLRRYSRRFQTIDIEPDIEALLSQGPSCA
row,SMILES,Potency
1,COc1ccc(S(=O)(=O)Nc2c(C)cc(C)cc2C)cc1,inactive
2,CC1=C(C(=O)Nc2cc(Cl)ccc2Cl)C(c2ccco2)C2=C(CCCC2=O)N1 (centres undefined),inactive
3,CC(=O)O[C@H]1C[C@@](O)(C(C)C)[C@@H]2[C@@H](OC(=O)c3ccc(O)cc3)CC(C)=CC[C@@]12C,inactive
4,CCCCc1c(-c2ccc(OC)cc2)[nH]c2nccnc12,inactive
5,CC(C)S(=O)(=O)Nc1ccc(F)c(C(=O)c2c[nH]c3ncc(-c4cccnc4)cc23)c1F,inactive
6,O=C(N[C@@H]1CCCc2c1cnn2-c1ccc(F)cc1F)c1ccccn1,inactive
7,Cn1ncc(Cl)c1-c1cc(C(=O)N[C@H](CN)Cc2cccc(F)c2)sc1Cl,inactive
8,O=C(NCCCn1ccnc1)c1cc(-c2ccco2)on1,inactive
9,CC1(C)CC[C@]23CO[C@@]4(CCC5[C@@]6(C)CC[C@H](O[C@@H]7OC[C@H](O[C@@H]8O[C@H](CO)[C@@H](O)[C@H](O)[C@H]8O[C@@H]8OC[C@@H](O)[C@H](O)[C@H]8O)[C@H](O)[C@H]7O)[C@@](C)(CO)C6CC[C@@]5(C)[C@]4(C)CC2=O)[C@@H]3C1 (some centres undefined),inactive
10,C=C1CC2OC(=O)C(COC)C2C(OC(=O)/C(C)=C\C)CC2(C)OC1=CC2=O (centres undefined),inactive
11,CN(C)C(=O)NC1(c2ccccc2)CCN(CCC[C@]2(c3ccc(Cl)c(Cl)c3)CCCN(C(=O)c3ccccc3)C2)CC1,inactive
12,CCN(Cc1cc(Nc2nc(C)cn3c(-c4cn[nH]c4)cnc23)sn1)C(C)(C)CO,inactive
13,O=S(=O)(NCc1ccccn1)c1ccc(Br)c2ccccc12,inactive
14,COc1cc(/C=C2\CC[C@H]3COC[C@@H](c4cc(F)c(F)c(F)c4)N3C2=O)ccc1-n1cnc(C)c1,inactive
15,NC(N)=N/N=C/c1ccccc1Cl,inactive
16,CO[C@@H]1[C@H](O)CCC2(CO2)[C@H]1[C@@]1(C)O[C@@H]1CC=C(C)C (some centres undefined),inactive
17,O[C@@](Cc1ncc(CC2(C(F)(F)F)CC2)[nH]1)(c1ccc(-n2cccn2)cc1)C(F)(F)F,inactive
18,COc1ccc(-c2ccc3c(N4CCOCC4C)nc(N4CCOCC4C)nc3n2)cc1CO (centres undefined),18 µM (active)
19,CCn1c(-c2nonc2N)nc2c(C#CCO)ncc(OCCCN)c21,inactive
20,C=C1C(=O)OC2C1CCC1(C)C(O)CC=C(C)C21 (centres undefined),inactive

row,SMILES,Potency
1,COC(=O)c1cc2c(C(F)(F)F)cc(-c3ccccc3)cc2n1O,inactive
2,CCCc1cc(C)n(C)c(=O)c1CN(C)C(=O)c1cc(-c2ccc(N3CCN(C(C)C)CC3)nc2)cc2c1cnn2C(C)C,inactive
3,Cc1ccc(F)cc1S(=O)(=O)N[C@@H]1CCN(Cc2ccc(OC(C)C)cc2)C1,inactive
4,CC12CCC3C1C(c1c(cc(O)c(C(=O)c4ccccc4)c1O)O2)C3(C)C (centres undefined),inactive
5,Cc1ccc(C)c(NS(=O)(=O)c2cc(C(=O)Nc3ccccc3-c3ccccc3)ccc2C)c1,inactive
6,COC(=O)C[C@H]1C(C)(C)[C@H](OC(=O)c2ccccc2)C2CC3=C4CC(=O)O[C@@H](c5ccoc5)[C@]4(C)CCC3[C@@]1(C)C2=O (some centres undefined),inactive
7,C=C(C)C(=O)O[C@H]1C[C@@](C)(O)C2(O)CCC(C)(/C=C3/OC(=O)C(COC)=C31)O2 (some centres undefined),inactive
8,Cn1c(=O)c(F)c(Nc2ccc(I)cc2F)c2c(=O)n(CC(O)CO)cnc21 (centres undefined),inactive
9,Cc1cccc(CC(=O)N2CCc3c2ccc(-c2cn(C)c4ncnc(N)c24)c3F)n1,inactive
10,CC(=O)N1CCN(CCOc2ccc(C3CCN(C4=Nn5c(nnc5C(F)(F)F)CC4)CC3)cc2)CC1,inactive
11,O=C(Nc1nc2cc(C(F)(F)F)cc(NC3CC3)n2n1)c1cccnc1,inactive
12,Clc1ccc(Nc2nc3ccccc3c3nc(C4CCCCC4)[nH]c23)cc1Cl,inactive
13,COc1cc(C(C)=O)c(OC)c2c1OC(C)(C)C=C2,inactive
14,C1=Cc2ccccc2C(=C2CCN(CCCCc3nn[nH]n3)CC2)c2ccccc21,inactive
15,Cc1ccc(-c2ncc[nH]2)cc1NC(=O)c1ccc(OCc2ccccn2)cc1,inactive
16,CC(C)=CCCC1(C)C2CCC1(C)C(O)C2 (centres undefined),inactive
17,Cn1nc(-c2ccc(C(F)(F)F)cc2)nc2c(=O)n(C)c(=O)nc1-2,25.5 µM (active)
18,NCC(CNc1nc(Nc2cccc(NC(=O)N3CCCC3)c2)ncc1I)C(=O)c1cccs1 (centres undefined),inactive
19,C[C@H]1CC[C@@]2(OC1)O[C@H]1CC3[C@@H]4CC[C@@H]5C[C@@H](O[C@@H]6O[C@H](CO)[C@@H](O[C@@H]7O[C@H](CO[C@@H]8OC[C@@H](O)[C@H](O)[C@H]8O)[C@@H](O[C@@H]8O[C@H](CO)[C@H](O)[C@H](O)[C@H]8O)[C@H](O)[C@H]7O)[C@H](O)[C@H]6O)CC[C@]5(C)C4CC[C@]3(C)[C@H]1[C@@H]2C (some centres undefined),inactive
